The text below walks through data of PubChem BioAssay (EPA / NIEHS).

Experiment [1] concerns the target Oxysterols receptor LXR-beta (Homo sapiens) (UniProt P55055). Put plainly: ATG_LXRb_TRANS: Attagene TRANS-FACTORIAL HepG2 Assay for human Liver X Receptor beta (LXRb) (AID 2282981). The settings on record: HepG2 Attagene TRANS GAL4-LXRb reporter, mRNA. An outline of the steps: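 Liver-derived HepG2 cells transfected with Gal4-responsive reporters were dosed for 24 h. Activation was scored as rise in reporter mRNA, by RT-PCR and capillary electrophoresis, above DMSO baseline.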

Experiment [2] concerns the target Nuclear receptor subfamily 4 group A member 2 (Homo sapiens) (UniProt P43354). Put plainly: ATG_NURR1_TRANS: Attagene TRANS-FACTORIAL HepG2 Assay for human Nuclear Receptor Related Protein 1 (NURR1) (AID 2282985). As to conditions: HepG2 Attagene TRANS reporter, mRNA readout. In outline: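 Chimeric NR-Gal4 proteins were expressed in human HepG2 cells bearing GAL4-UAS reporter units, and induced reporter mRNA was quantified 24 h post-dosing by RT-PCR and capillary electrophoresis.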

Experiment [3] has as its target human Peroxisome Proliferator-activated Receptor alpha (PPARa), PPARA (gene 5465) (UniProt Q07869). Description: ATG_PPARa_TRANS: Attagene TRANS-FACTORIAL HepG2 Assay for human Peroxisome Proliferator-activated Receptor alpha (PPARa) (AID 2283001). An outline of the steps:
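Exposure: 24 h, transiently transfected HepG2 cells. Endpoint: GAL4-UAS reporter mRNA, RT-PCR with capillary electrophoresis fluorescence. Baseline: DMSO; increases fitted.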

Experiment [4] in a line: ATG_XTT_Cytotoxicity: Cytotoxicity Assessment in the Attagene TRANS-FACTORIAL HepG2 Assay (AID 2283584). An outline of the steps:
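Cells: human HepG2, transiently transfected with MRTU reporter constructs. Exposure 24 h. Readout: XTT, cell number. Baseline/neg ctrl DMSO; loss-of-signal scored.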

A short description of experiment [5]: CCTE_Harrill_HTTr_Viability_MCF7: CCTE's 6-hour Cell Viability Assessment for the High-Throughput Transcriptomics (HTTr) Platform, in MCF-7 cells cultured in DMEM + 10% fetal bovine serum, Harrill Lab (AID 2284010; active = hit-call score of the fitted dose curve at least 0.9, where 1 is the maximum; inactive = score below 0.9). An outline of the steps: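 Eight-point concentration series, six-hour exposure. Propidium iodide exclusion imaged to assess membrane integrity as a cytotoxicity readout; bidirectional fitting was done with DMSO as negative control and activity baseline.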

The target in experiment [6] is Retinoic acid receptor alpha (Homo sapiens) (UniProt P10276). Description: ATG_DR5_RAR_CIS: Attagene CIS-FACTORIAL HepG2 Assay for human Retinoic Acid Receptor Alpha (RARE), DR5 submotif (AID 2282934; active = hit-call score of the fitted dose curve at least 0.9, where 1 is the maximum; inactive = score below 0.9). As to conditions: HepG2 Attagene cis-factorial RARE DR5 reporter, mRNA; actives raise or lower the signal. In outline:
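Transfected HepG2 reporter cells are exposed to chemicals for 24 h. Then RNA is extracted and the DR5 element reporter transcript is measured by RT-PCR and capillary electrophoresis, with bidirectional curve fitting relative to DMSO.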

A short description of experiment [7]: ATG_GAL4_TRANS: Attagene TRANS-FACTORIAL HepG2 Assay for GAL4 (Internal Marker) (AID 2282976). The settings on record: HepG2 Attagene TRANS GAL4 internal marker reporter. In outline: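 First, HepG2 cells were transfected with reporter units under GAL4-UAS control. Next, they were treated with chemical for 24 h. Finally, RNA was reverse-transcribed, PCR-amplified, FAM-labelled and resolved by capillary electrophoresis, with induction scored against DMSO.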

Experiment [8] concerns the target human RAR-related Orphan Receptor beta (RORb), RORB (gene 6096) (UniProt Q92753). Description: ATG_RORb_TRANS: Attagene TRANS-FACTORIAL HepG2 Assay for human RAR-related Orphan Receptor beta (RORb) (AID 2283010). An outline of the steps: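 Multiplexed transcription-factor reporter assay: HepG2 cells transiently carrying NR-Gal4/GAL4-UAS constructs, 24 h treatment, mRNA quantified by RT-PCR plus capillary electrophoresis fluorescence; activity scored as induction over DMSO.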

In experiment [9] the target is human RAR-related Orphan Receptor gamma (RORg), RORC (gene 6097) (UniProt P51449). Description: ATG_RORg_TRANS: Attagene TRANS-FACTORIAL HepG2 Assay for human RAR-related Orphan Receptor gamma (RORg) (AID 2283011). In outline: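 First, HepG2 liver cells were transfected with GAL4-UAS-driven reporter constructs and the RORg-Gal4 fusion. Next, they were treated with chemical for 24 h. Finally, reporter mRNA was quantified by RT-PCR and capillary electrophoresis, with upward activity fitted against DMSO.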

The target in experiment [10] is Cellular tumor antigen p53 (Homo sapiens) (UniProt P04637). Description: TOX21_p53_BLA_p3_ratio: Tox21 HCT-116 p53 Agonism Beta-lactamase Assay, Ratio, Phase 3 (AID 2283596). In outline:
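Cells were seeded at 4000/well, rested 5 h at 37C, then dosed with DMSO compound solutions (217-fold dilution) for 16 h. CCF4-AM substrate was loaded for 2 h at room temperature, and the 460/530 nm emission ratio was fitted for gain of signal versus DMSO.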

Experiment [11] in a line: TOX21_p53_BLA_p4_viability: Viability Assessment in the Tox21 HCT-116 p53 Agonism Beta-lactamase Assay, Phase 4 (AID 2283597).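 Also: hits lower the luminescence signal meaning cytotoxicity.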 In outline: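 Readout: ATP luminescence (CellTiter-Glo), measured 30 min after reagent addition at RT. The reagent followed a 2 h CCF4-AM incubation, and the cells had been exposed to compound for 16 h at 37C.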
The target in experiment [12] is Bile acid receptor (Homo sapiens) (UniProt Q96RI1). Description: ATG_IR1_CIS: Attagene CIS-FACTORIAL HepG2 Assay for human Nuclear Receptor Subfamily 1 Group H Member 4 (NR1H4), IR1 submotif (AID 2282946; active = hit-call score of the fitted dose curve at least 0.9, where 1 is the maximum; inactive = score below 0.9). As to conditions: IR1 reporter transcription, actives raise or lower the signal. An outline of the steps:
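Readout: reporter transcript levels by RT-PCR with fluorescent capillary electrophoresis, from HepG2 cells transiently transfected with multiplexed cis-regulated reporters and dosed 24 h. Gain- or loss-of-signal fitted versus DMSO negative control.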

For experiment [13], the target named is Nuclear receptor subfamily 1 group I member 3 (Homo sapiens) (UniProt Q14994). Put plainly: ATG_CAR_TRANS: Attagene TRANS-FACTORIAL HepG2 Assay for human Constitutive Androstane Receptor (CAR) (AID 2282969).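 Also: activators raise reporter mRNA above DMSO so AC50 marks induction.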 As to conditions: HepG2 Attagene TRANS-FACTORIAL CAR reporter. In outline: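 Steps: transient transfection of HepG2 with multiple GAL4-UAS reporter units; 24 h compound incubation; RNA isolation, RT-PCR, 6-FAM primer extension, HpaI digest; capillary electrophoresis. Gain-of-signal relative to DMSO negative control.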

In experiment [14] the target is Oxysterols receptor LXR-alpha (Homo sapiens) (UniProt Q13133). Description: ATG_LXRa_TRANS: Attagene TRANS-FACTORIAL HepG2 Assay for human Liver X Receptor alpha (LXRa) (AID 2282980). The settings on record: HepG2 Attagene TRANS reporter, LXRa transactivation. An outline of the steps:
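Transfect HepG2 with GAL4-UAS multiplex reporter constructs (TRANS format, chimeric receptor-GAL4); treat 24 h; extract RNA, reverse-transcribe, PCR-amplify, FAM-label, HpaI-digest; resolve fragments by capillary electrophoresis. Upward response vs DMSO.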

Experiment [15] can be described thus: TOX21_p53_BLA_p2_viability: Viability Assessment in the Tox21 HCT-116 p53 Agonism Beta-lactamase Assay, Phase 2 (AID 2283591).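 Also: compound exposure lasted 16 h at 37 °C; actives lower the ATP signal meaning cytotoxicity.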 In outline:
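HCT-116 p53-bla cells (4000/well) rested 5 h at 37C, then received compounds in DMSO (217-fold dilution) for 16 h at 37C, 5% CO2. After the CCF4 read, CellTiter-Glo was added; ATP luminescence was read after 30 min at room temperature.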

Experiment [16] has as its target Hepatocyte nuclear factor 4-alpha (Homo sapiens) (UniProt P41235). Put plainly: ATG_HNF4a_TRANS: Attagene TRANS-FACTORIAL HepG2 Assay for human Hepatocyte Nuclear Factor 4 alpha (HNF4a) (AID 2282982). As to conditions: HepG2 HNF4a transactivation reporter, mRNA readout. In outline:
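Using HepG2 liver cells transfected with GAL4-UAS reporter units, chemical-induced mRNA increases were assessed after 24 hours. Fluorescent RT-PCR fragments were separated by capillary electrophoresis and compared with DMSO negative controls.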

In experiment [17] the target is human Vitamin D Receptor (VDR), VDR (gene 7421) (UniProt P11473). Description: ATG_VDR_TRANS: Attagene TRANS-FACTORIAL HepG2 Assay for human Vitamin D Receptor (VDR) (AID 2283022). An outline of the steps: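 Steps: transfect HepG2 with GAL4-UAS-driven reporter constructs; dose compounds 24 h; isolate RNA, reverse-transcribe, PCR-amplify with 6-FAM-labelled primer extension and HpaI digestion; quantify fragments by capillary electrophoresis relative to DMSO.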

A short description of experiment [18]: TOX21_p53_BLA_p3_viability: Viability Assessment in the Tox21 HCT-116 p53 Agonism Beta-lactamase Assay, Phase 3 (AID 2283593).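 Also: cells exposed to compound for 16 h before reading.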 An outline of the steps: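 HCT-116 cells (4000/well) rested 5 h at 37C, then got DMSO compounds by pin tool (217-fold dilution) for 16 h at 37C, 5% CO2. After the bla read, CellTiter-Glo was added and luminescence read at 30 min, room temperature.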

Experiment [19] addresses human Peroxisome Proliferator-activated Receptor delta (PPARd), PPARD (gene 5467) (UniProt Q03181). Description: ATG_PPARd_TRANS: Attagene TRANS-FACTORIAL HepG2 Assay for human Peroxisome Proliferator-activated Receptor delta (PPARd) (AID 2283002). An outline of the steps:
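Measured quantity: GAL4-UAS reporter transcript induction in HepG2 after 24 h chemical dosing, with NR-Gal4 chimeras supplied by transient transfection. Detection by RT-PCR and capillary electrophoresis; upward fit against DMSO.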

Values joined by “and” are separate entries in the source; they are usually repeats but may differ in a detail not shown here. Equal values may be shown once. Results filed as inconclusive are left out. Where a structure was tested more than once in an assay, its records may differ in their call. Active and inactive are the calls of the source. The calls were made as follows, unless noted: active = hit-call score of the fitted dose curve at least 0.9, where 1 is the maximum; inconclusive = response in the unintended direction; inactive = score below 0.9.

Chain of human RAR-related Orphan Receptor gamma (RORg), RORC (gene 6097) (P51449 whole entry, looked up, the tested form may be a part): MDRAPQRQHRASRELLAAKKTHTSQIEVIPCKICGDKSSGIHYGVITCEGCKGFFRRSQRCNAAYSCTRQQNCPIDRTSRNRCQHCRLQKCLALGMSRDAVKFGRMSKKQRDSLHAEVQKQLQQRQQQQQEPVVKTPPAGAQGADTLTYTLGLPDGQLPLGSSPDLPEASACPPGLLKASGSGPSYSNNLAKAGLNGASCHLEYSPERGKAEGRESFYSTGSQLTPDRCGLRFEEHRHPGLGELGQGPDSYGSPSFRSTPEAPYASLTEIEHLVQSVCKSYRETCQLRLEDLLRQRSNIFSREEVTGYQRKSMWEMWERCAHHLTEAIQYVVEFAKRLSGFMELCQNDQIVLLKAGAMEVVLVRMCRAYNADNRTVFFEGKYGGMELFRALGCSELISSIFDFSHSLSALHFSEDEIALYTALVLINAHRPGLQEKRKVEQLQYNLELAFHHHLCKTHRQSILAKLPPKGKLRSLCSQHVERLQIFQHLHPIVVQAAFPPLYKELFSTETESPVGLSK
Chain of human RAR-related Orphan Receptor beta (RORb), RORB (gene 6096) (Q92753 whole entry, looked up, the tested form may be a part): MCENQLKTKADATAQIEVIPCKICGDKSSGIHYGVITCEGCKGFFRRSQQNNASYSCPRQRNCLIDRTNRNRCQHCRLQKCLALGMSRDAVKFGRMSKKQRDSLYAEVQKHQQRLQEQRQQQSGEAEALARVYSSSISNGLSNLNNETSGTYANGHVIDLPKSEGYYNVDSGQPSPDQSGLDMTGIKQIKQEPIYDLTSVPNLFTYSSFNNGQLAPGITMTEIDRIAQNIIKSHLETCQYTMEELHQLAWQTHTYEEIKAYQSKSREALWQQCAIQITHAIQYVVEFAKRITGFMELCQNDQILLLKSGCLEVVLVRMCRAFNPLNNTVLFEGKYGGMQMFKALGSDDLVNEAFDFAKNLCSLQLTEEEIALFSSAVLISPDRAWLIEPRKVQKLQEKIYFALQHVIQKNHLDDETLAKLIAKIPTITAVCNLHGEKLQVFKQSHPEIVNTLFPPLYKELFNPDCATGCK
Chain of Cellular tumor antigen p53 (Homo sapiens) (P04637 whole entry, looked up): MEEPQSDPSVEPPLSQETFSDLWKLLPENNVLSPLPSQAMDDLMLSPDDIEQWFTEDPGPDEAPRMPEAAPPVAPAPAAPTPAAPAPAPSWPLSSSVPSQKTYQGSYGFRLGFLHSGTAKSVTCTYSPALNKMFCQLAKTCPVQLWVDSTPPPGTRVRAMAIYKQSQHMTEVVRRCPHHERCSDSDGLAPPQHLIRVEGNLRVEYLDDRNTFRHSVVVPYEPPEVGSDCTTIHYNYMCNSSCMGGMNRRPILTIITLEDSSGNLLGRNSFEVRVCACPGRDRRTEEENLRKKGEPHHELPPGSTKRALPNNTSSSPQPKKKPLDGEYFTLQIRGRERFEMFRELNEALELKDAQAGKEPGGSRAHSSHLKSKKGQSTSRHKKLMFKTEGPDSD
Chain of Hepatocyte nuclear factor 4-alpha (Homo sapiens) (P41235 whole entry, looked up, the tested form may be a part): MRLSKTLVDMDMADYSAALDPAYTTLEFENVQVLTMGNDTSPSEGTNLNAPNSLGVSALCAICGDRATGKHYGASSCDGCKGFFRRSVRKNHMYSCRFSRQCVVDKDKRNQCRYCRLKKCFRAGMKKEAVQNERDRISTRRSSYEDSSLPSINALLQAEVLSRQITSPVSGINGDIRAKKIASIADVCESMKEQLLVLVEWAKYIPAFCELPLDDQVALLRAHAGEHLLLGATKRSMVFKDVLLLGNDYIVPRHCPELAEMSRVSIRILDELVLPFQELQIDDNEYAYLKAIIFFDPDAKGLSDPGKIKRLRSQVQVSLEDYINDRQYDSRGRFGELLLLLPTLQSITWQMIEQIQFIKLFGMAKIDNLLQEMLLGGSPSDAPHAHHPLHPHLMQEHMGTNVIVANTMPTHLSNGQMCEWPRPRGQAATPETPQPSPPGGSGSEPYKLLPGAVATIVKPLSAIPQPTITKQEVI
Chain of human Vitamin D Receptor (VDR), VDR (gene 7421) (P11473 whole entry, looked up, the tested form may be a part): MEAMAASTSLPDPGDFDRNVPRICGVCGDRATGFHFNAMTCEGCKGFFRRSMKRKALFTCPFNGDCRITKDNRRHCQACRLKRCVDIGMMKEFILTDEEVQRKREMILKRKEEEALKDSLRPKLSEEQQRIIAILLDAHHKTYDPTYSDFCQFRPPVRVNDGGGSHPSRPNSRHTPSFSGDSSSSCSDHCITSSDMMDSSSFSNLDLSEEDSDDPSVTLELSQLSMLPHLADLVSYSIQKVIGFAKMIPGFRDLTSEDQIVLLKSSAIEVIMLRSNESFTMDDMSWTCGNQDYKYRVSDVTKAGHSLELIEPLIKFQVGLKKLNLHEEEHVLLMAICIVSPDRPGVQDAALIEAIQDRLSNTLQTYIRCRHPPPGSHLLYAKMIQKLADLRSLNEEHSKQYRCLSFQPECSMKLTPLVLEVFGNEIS
Chain of Nuclear receptor subfamily 4 group A member 2 (Homo sapiens) (P43354 whole entry, looked up, the tested form may be a part): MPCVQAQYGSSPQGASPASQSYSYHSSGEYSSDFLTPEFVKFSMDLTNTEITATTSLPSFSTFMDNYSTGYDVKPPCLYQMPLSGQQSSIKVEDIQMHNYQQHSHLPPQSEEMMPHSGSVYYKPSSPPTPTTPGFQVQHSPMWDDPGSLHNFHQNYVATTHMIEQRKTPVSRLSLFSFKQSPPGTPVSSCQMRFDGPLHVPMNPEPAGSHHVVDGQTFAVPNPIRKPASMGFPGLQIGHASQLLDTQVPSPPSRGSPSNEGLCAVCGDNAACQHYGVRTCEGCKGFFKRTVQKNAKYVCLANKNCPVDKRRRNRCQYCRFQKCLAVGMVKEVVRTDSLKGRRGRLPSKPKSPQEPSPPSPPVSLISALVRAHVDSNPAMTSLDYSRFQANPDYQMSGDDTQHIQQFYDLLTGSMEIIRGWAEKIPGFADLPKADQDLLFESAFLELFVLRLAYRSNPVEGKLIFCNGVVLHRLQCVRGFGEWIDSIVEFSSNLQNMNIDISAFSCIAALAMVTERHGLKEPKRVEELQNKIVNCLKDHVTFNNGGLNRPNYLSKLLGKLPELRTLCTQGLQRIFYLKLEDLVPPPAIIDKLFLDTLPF
Chain of Bile acid receptor (Homo sapiens) (Q96RI1 whole entry, looked up): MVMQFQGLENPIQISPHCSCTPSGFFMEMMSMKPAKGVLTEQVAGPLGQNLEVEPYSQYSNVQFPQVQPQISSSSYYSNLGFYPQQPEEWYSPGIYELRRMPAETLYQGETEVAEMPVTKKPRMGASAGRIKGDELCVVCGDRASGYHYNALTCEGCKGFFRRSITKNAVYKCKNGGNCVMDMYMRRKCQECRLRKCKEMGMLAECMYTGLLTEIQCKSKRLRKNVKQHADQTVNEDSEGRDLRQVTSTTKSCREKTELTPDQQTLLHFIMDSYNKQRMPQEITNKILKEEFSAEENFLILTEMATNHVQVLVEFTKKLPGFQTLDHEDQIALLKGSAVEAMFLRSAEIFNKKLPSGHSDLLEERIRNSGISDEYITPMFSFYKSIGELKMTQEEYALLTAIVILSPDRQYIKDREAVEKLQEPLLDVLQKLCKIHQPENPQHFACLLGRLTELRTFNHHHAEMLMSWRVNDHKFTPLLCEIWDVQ
Chain of Oxysterols receptor LXR-beta (Homo sapiens) (P55055 whole entry, looked up, the tested form may be a part): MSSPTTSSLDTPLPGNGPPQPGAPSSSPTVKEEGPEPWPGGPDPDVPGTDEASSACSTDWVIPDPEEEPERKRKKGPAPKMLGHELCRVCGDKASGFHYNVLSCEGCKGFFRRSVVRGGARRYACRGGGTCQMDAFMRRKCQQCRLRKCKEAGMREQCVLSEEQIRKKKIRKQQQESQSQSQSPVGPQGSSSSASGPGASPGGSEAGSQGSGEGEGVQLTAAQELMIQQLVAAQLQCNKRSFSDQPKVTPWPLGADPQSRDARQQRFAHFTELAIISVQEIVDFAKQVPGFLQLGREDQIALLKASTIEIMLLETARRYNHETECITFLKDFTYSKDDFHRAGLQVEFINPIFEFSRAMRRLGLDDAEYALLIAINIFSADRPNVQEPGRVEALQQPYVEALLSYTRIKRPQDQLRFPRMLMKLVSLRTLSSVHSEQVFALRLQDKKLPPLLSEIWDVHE
Chain of Retinoic acid receptor alpha (Homo sapiens) (P10276 whole entry, looked up): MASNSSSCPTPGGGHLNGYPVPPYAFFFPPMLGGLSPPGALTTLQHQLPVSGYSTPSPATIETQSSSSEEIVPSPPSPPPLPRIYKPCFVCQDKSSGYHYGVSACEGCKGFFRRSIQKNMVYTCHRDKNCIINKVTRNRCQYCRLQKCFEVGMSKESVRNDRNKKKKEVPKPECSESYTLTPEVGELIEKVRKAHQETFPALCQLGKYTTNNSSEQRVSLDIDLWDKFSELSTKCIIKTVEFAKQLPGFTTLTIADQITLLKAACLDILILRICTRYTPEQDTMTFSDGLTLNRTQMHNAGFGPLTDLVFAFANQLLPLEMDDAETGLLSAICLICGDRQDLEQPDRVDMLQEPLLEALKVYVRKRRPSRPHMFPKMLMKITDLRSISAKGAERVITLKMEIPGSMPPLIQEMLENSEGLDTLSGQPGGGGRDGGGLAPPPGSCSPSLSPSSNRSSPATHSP
Chain of human Peroxisome Proliferator-activated Receptor alpha (PPARa), PPARA (gene 5465) (Q07869 whole entry, looked up, the tested form may be a part): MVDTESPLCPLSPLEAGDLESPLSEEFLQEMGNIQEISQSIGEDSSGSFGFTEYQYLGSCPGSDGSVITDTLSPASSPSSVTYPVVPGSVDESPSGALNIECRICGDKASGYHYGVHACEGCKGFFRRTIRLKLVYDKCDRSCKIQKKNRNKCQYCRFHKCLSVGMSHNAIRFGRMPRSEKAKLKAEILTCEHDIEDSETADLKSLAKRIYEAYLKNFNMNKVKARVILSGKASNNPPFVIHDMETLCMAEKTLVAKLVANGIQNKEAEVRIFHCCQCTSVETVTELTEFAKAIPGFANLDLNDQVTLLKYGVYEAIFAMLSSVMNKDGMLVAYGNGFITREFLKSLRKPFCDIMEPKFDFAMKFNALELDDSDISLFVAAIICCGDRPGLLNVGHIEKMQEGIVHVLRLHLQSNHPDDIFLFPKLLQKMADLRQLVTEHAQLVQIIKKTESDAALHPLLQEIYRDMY

For the compound `O=S(=O)(O)O`, the compound was classed as inactive in [1], in [2], in [3], in experiment [4] and in [5].

With `C#CC1(O)CCCCC1`, the compound was classed as inactive in [6], in experiment [7], in [2], in experiment [8], in experiment [9] and in [4]. For the same compound, the result in [10] and in experiment [11] was inactive.

For the compound `CC(O)CN(CC(C)O)CC(C)O` (centres undefined), the result in [6], in experiment [12], in [13], in experiment [14], in experiment [1] and in experiment [3] was inactive. For the same compound, the compound was classed as inactive in experiment [8], in experiment [9], in [15], in experiment [10] and in experiment [11].

`c1ccc2c(c1)CCCC2`: the result in experiment [12], in experiment [7], in [1], in [16], in experiment [8] and in [9] was inactive. The result in experiment [17], in [4], in [15], in [18], in experiment [10] and in [11] was inactive.

As for `CCOP(O)OCC`, the outcome in experiment [6], in [16], in experiment [2], in experiment [19], in [17] and in [4] was inactive.

`O=C1C(Cl)=C(Cl)C(=O)C(Cl)=C1Cl`: the call in [6], in experiment [13], in experiment [14], in experiment [1], in experiment [16] and in experiment [2] was inactive. Moreover, the outcome in [3], in [19], in experiment [9], in [17], in [4] and in experiment [15] was inactive. Also, in experiment [5], the result was inactive. Moreover, the AC50 in experiment [12] is 72.4 µM (active); in experiment [15], 58.9 µM (active); in experiment [18], 21.6 µM (active) and 44.2 µM (active); in [11], 73.4 µM (active) and 73.7 µM (active).

Usually AC50 stands for the midpoint of the concentration-response curve, whichever way the signal moves.
